From PubChem
D1 agonist – agonists of human D1 dopamine receptor | HEK293 T-REx D1 cells, calcium flux, agonist mode | activation, % at 2 µM | 360,000 tested, 1% active | P21728
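Tetracycline-induced HEK293 TREx D1 cells, force-coupled to calcium signalling, were dye-loaded with a no-wash calcium kit. Compound was pin-added after a 10 s baseline. Fluorescence was read kinetically at 1 cycle/s for 180 s, with calcium rises flagged as agonism.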
TRHR ag – agonists of human TRH receptor; 360,000 tested, 0.18% active; P34981; TRHR cells, calcium flux fluo-8, FDSS agonist mode; activation, % at 2 µM
Target sequence (P34981 whole entry, looked up): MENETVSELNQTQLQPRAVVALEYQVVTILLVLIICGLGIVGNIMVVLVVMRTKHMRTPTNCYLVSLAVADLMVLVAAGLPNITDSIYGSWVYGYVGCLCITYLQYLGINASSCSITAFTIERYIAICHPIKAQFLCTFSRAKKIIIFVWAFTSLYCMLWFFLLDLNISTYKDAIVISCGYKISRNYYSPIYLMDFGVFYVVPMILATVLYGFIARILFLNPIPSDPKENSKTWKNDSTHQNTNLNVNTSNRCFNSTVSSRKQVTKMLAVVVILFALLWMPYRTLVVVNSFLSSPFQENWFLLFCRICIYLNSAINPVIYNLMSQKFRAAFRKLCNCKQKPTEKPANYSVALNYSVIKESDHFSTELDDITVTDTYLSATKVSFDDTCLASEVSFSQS
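Agonist-mode FDSS calcium read (Ex 480/Em 530, 1 s cycles) in 1536-well TRHR cells with fluo-8 dye, after 10-cycle baseline and 23 nL compound addition; TRH at EC20 (10 nM final) added afterwards for the enhancer phase.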
D1 antag – blocks dopamine activation of the human D1 receptor; P21728; HEK293 TREx D1 cells, calcium flux, dopamine EC80; hits give low values; activity change, negative = inhibition, % at 10 µM; 360,000 tested, 3.2% active; AID 504652; in the data active = activity change below about -30%
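Calcium flux readout: force-coupled, inducible Hek293 Trex D1 line, cells induced overnight at 30 C with tetracycline, dye-loaded 30–90 min at RT. Antagonism scored against EC80 dopamine challenge given 180 s after compound.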
TRHR enhancer – allosterically enhances the human TRH receptor; 360,000 tested, 0.66% active; enhancement, % at 2 µM; TRHR cells, fluo-8 calcium fluorescence, EC20 TRH enhancement; P34981; AID 493056; in the data active = enhancement above about 30%
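Enhancer read-out: after compound pinning and an initial kinetic agonist-mode read, an EC20 of TRH (10 nM final) was injected and fluo-8 calcium signal (Ex 480/Em 530) followed at 1 s/cycle for 100 cycles in TRHR-expressing cells.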
D1 potentiator – potentiators of human D1 dopamine receptor; HEK293 TREx D1 cells, calcium flux, dopamine EC20 potentiation; potentiation, % at 10 µM; 360,000 tested, 0.036% active; in the data active = potentiation above about 30%
Of the large screens only hits and unclear results are named; the others gave an inactive call; ! = not confirmed by another sample. Only some compounds are listed: those with a hit (about 4.7% of all), similar ones and a draw of the others. Rule as the data show it, unless noted: active = activation above about 30%; inactive = the rest.

Cc1ccc(/C(N)=N/OC(=O)Cc2cccs2)cc1	none
Cc1ccccc1OCCN1C(=O)c2ccccc2C1=O	none
CCc1nnc(NC(=O)c2ccc(OC)cc2OC)s1	D1 antag -30.2
COc1cc(-c2nc3cnccn3c2Nc2ccc(C(C)C)cc2)ccc1O	D1 agonist 34.4!
Cc1ccc(Cl)cc1-n1ncc2c(N3CCN(Cc4ccccc4)CC3)ncnc21	D1 antag -45
COc1ccc(CCNCc2ccc(OCc3ccccc3)cc2)cc1	D1 agonist 61.4
CSc1nc2sc3c(c2c(=O)n1-c1ccc(C)c(Cl)c1)CCN(C(C)=O)C3	none
Cc1noc(C)c1S(=O)(=O)N(CC(=O)Nc1ccc(F)cc1F)c1ccc(C(C)C)cc1	none
O=C(CCCn1c(=O)c2cccn2c2ccccc21)NCCc1ccc(Cl)cc1	none
COc1ccc(NC(=O)c2oc3ccccc3c2NC(=O)Cc2ccc(F)cc2)c(OC)c1	none
O=C(CSc1nnnn1-c1cccc2c1CCCC2)N1CCCC1	D1 agonist 38.0
CCc1c(C)nc2nncn2c1NCc1ccccc1	none
CC(=O)c1ccccc1OCCOCCOc1ccccc1C(C)=O	D1 antag -34
Nc1c(C(=O)Nc2cccc(C(F)(F)F)c2)c2ccccn2c1C(=O)c1ccccc1	none
Cc1ccc(NC(=O)C(C)c2cccc(C(=O)c3ccccc3)c2)cc1O (configuration not stated)	D1 antag -32
CCOc1ccc(NC(=O)CSc2cc(C)c3ccccc3n2)cc1	none
CCN1/C(=C/C=C/c2oc3ccc4ccccc4c3[n+]2CC)Oc2ccc3ccccc3c21	D1 agonist 93, TRHR ag 31
CCCCNC(=O)c1ccc2c(c1)ncn2-c1cc(OC)ccc1OC	none
O=C(CCCSc1nc2ccccc2[nH]1)NC1CCCCC1	none
C/C(=N\NC(=O)c1cc(Br)ccc1O)c1cccs1	D1 agonist 32
O=S(=O)(c1ccccc1)C1CON(Cc2ccccc2)C1c1ccccc1 (configuration not stated)	none
O=C1CC(C(=O)Nc2cccc3ccccc23)C2(CCCC2)O1 (configuration not stated)	D1 agonist 34.1
COc1ccccc1NC(=O)c1sc2nc(Cc3ccccc3)cc(C(F)(F)F)c2c1N	none
Cc1cccc(C)c1NC(=O)CCCSc1nnc(N)s1	none
Nc1cc2c3c(cccc3c1)C(=O)N(CCN1CCCC1)C2=O	D1 agonist 55.7
N#CC1=C2N=C(N)c3ccccc3N2C2=C(C(=O)CCC2)C1c1ccccc1F (configuration not stated)	none
CCn1cc(CN2CCc3c([nH]c4ccccc34)C2c2cccc(OC)c2OC)c(C)n1 (configuration not stated)	none
COCCNC(=O)CSc1nnc(NC(=O)Nc2ccc(C)cc2)s1	none (no result: D1 antag)
Cc1cc(C)c2sc(NC(=O)C3=COCCO3)nc2c1	D1 antag -34.1
COc1ccccc1NS(=O)(=O)c1cccc(NC(=O)CCNC(=O)c2ccccc2OC)c1	none
COc1cc(CCCN2C(=O)C(=O)NC[C@@H]2c2ccccc2)cc(OC)c1OC	none
CC(=O)NC/C(C)=N\Nc1ccc([N+](=O)[O-])cc1	D1 agonist 35
O=C(Nc1cccc(Cl)c1)Nc1ccccc1OCc1cc(=O)n2ccccc2n1	none
Cc1cc(Cl)ccc1OCC(=O)N1CCC(c2nc3ccccc3s2)CC1	none
O=C(CCCN1C(=O)NC2(CCCC2)C1=O)Nc1ccc(F)cc1	D1 antag -38.0
Brc1ccc(-c2csc(/N=C/N3CCCC3)n2)cc1	none
c1ccc(CNc2ncnc3c2cnn3-c2ccccc2)cc1	none
COc1ccc(Cl)cc1NC(=S)N1CC(C)OC(C)C1 (configuration not stated)	TRHR enhancer 33
O=C(NCc1ccc2c(c1)OCO2)c1nnc(Cc2ccc(F)cc2)o1	D1 antag -56
CCOc1ccc(CCNC(=O)C2CCCN(c3nnc(C)c4c(C)n(-c5ccccc5)nc34)C2)cc1 (configuration not stated)	none
CCOc1ccc(NC2=C(Cl)C(=O)N(Cc3ccccc3)C2=O)cc1	D1 antag -30.1
Cc1ccc(S(=O)(=O)NCCc2cn3ccsc3n2)cc1	D1 antag -73
CCc1ccc(C(=O)NNc2ccc(F)cc2F)cc1	D1 antag -51
Cc1ccc(CNC(=O)c2ccc3c(c2)N(Cc2ccccc2F)C(=O)c2ccccc2S3(=O)=O)cc1	none
COc1ccccc1NC(=O)CSc1nnc(-c2ccc(C)cc2)o1	D1 antag -82.3
Cc1cccc(NC(=O)CSC2=NN3CCCC(=O)N=C3S2)c1C	D1 antag -33
COc1ccc(C(C)(C)C)cc1NC(=O)c1cc(S(=O)(=O)N(C)C)ccc1N1CCCC1	D1 antag -51
Cc1ccc(S(=O)(=O)N(Cc2cccc(C(F)(F)F)c2)C(=O)N2CCN(C)CC2)cc1	none
O=C(NC(=S)NCc1cccnc1)c1cc2ccccc2o1	none
Cc1ccccc1N=C1NC(=O)C(CO)(CO)S1	D1 antag -36
COc1cccc(N2C(=O)C(CC(=O)Nc3cccc(F)c3)N(C(C)C)C2=O)c1 (configuration not stated)	none
O=C(COC(=O)c1ccc(O)cc1)c1ccc(S(=O)(=O)N2CCCCC2)cc1	D1 antag -31.1
CCOc1ccc(S(=O)(=O)NCc2cccs2)cc1C(C)C	none
O=C(CCn1c(=O)c2cccn2c2ccc(F)cc21)NCc1ccccc1F	D1 antag -69
Cc1onc(-c2ccccc2Cl)c1C(=O)Nc1ccc(Cl)cn1	TRHR enhancer 31
CCOc1ccc(Nc2cc(C)nc(N3CCOCC3)n2)cc1	none
O=C(CS(=O)(=O)c1cccc2nsnc12)N1CCN(c2ccccc2)CC1	none
CN1CCC(Oc2ccccc2Sc2ccccc2)CC1	D1 antag -62.6
CC(C)CCOc1ccccc1Cn1c(=O)sc2ccccc21	D1 agonist 35
